Results: PubChem BioAssay (Tox21)
Where “and” joins values, the source holds several entries; their conditions need not be identical. Identical values can stand only once. Inconclusive results are not listed. Entries that show only a call come without a potency. More than one record can exist for a structure, and the calls need not agree. Calls of active or inactive are those of the source. Unless noted, calls come from the whole dose curve.

What was measured:
[1] = Nuclear factor erythroid 2-related factor 2/antioxidant responsive element (Nrf2/ARE) small molecule agonists: qHTS cell viability counter screen in human keratinocytes (AID 1919968; active = well fitted curve in the direction sought with a large enough effect in the repeat runs; an effect the other way counts as inactive or inconclusive; note: nearly all actives have a fitted effect of over 55% in size)
How it was run: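 Viability counter-screen: KeratinoSens reporter cells, DMSO-delivered compounds, 23 h at 37 C, CellTiter-Fluor fluorescence.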

[2] = Nuclear factor erythroid 2-related factor 2/antioxidant responsive element (Nrf2/ARE) small molecule agonists: luciferase reporter gene qHTS assay in human keratinocytes (AID 1919969); note: nearly all actives have a fitted effect of over 35% in size; note: potency is the fitted concentration of half-maximal effect
[3] = biological target: Gonadotropin-releasing hormone receptor (Homo sapiens) (UniProt P30968); test: Human gonadotropin-releasing hormone receptor (GnRHR) small molecule agonists, calcium flux assay in GnRHR-HEK293 cells (AID 1920063); note: nearly all actives have a fitted effect of over 35% in size
How it was run: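 Tox21-format agonist screen using human GnRHR-expressing HEK293 cells and a fluorescent calcium dye; kinetic 3-min fluorescence reading after compound addition, 15-point concentration series run in triplicate.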

[4] = biological target: KiSS-1 receptor (Homo sapiens) (UniProt Q969F8); test: Human kisspeptin (KISS1R) small molecule agonists, calcium flux assay in KISS1R-HEK293 cells (AID 1920064; active = well fitted curve in the direction sought with a large enough effect in the repeat runs; an effect the other way counts as inactive or inconclusive)
How it was run: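 Intracellular calcium mobilization in KISS1R-HEK293 cells was recorded by fluorescence (Ex/Em 480/540) for 3 min following compound addition to cells pre-loaded 1 h with calcium dye.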

[5] = G protein-coupled receptor (GPCR) small molecule agonists, calcium flux assay: HEK293 wild type cell line counter screen (AID 1920065)
How it was run: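 In this agonist-mode screen, ATP is the positive control and DMSO the vehicle. Cells grow 18 h before a 1 h dye incubation at 37 C; signal is taken at Ex/Em 480/540 over 3 min.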

[6] = p53 small molecule agonists, cell-based qHTS assay with human liver microsomes (AID 1963577);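 note: p53 response element beta-lactamase reporter cells with liver microsomes plus NADPH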
How it was run: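 Steps: plate p53RE-bla cells, incubate 5 h at 37 C; add compound in DMSO; add microsomes (0.5 mg/mL final) and NADPH (0.5 mg/mL final); incubate 16 h at 37 C; add LiveBLAzer, 2 h RT; read fluorescence.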

[7] = p53 small molecule agonists, cell-based qHTS assay with rat liver microsomes (AID 1963578)
How it was run: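 Metabolic activation is supplied by rat liver microsomes with NADPH (each 0.5 mg/mL final). p53RE-bla cells incubate with compound 16 h at 37 C; reporter activity is measured by LiveBLAzer fluorescence.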

[8] = p53 small molecule agonists, cell-based qHTS assay with human liver microsomes: qHTS cell viability counter screen (AID 1963579); note: nearly all actives have a fitted effect of over 45% in size
How it was run: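 After the 460/530 nm beta-lactamase read, CellTiter-Glo was added to the same wells and luminescence measured after 30 min at room temperature, giving viability of p53RE-bla cells treated 16 h with compounds plus microsomes and NADPH.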

[9] = p53 small molecule agonists, cell-based qHTS assay with rat liver microsomes: qHTS cell viability counter screen (AID 1963580); note: nearly all actives have a fitted effect of over 45% in size
How it was run: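 HCT-116 p53RE-bla, 4,000 cells/well, 5 h pre-incubation; cpd + rat liver microsomes 0.5 mg/mL + NADPH 0.5 mg/mL (final); 16 h, 37 C; CellTiter-Glo, 30 min RT; luminescence.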

[10] = p53 small molecule agonists, cell-based qHTS assay: qHTS cell viability counter screen (AID 1963581); note: nearly all actives have a fitted effect of over 45% in size
How it was run: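 Compounds are pinned onto HCT-116 p53RE-bla cells and left 16 h at 37 C. Following the reporter FRET read, ATP is quantified by CellTiter-Glo luminescence after 30 min at room temperature.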

[11] = p53 small molecule agonists, cell-based qHTS assay (AID 1963582; active = well fitted activation curve with a large enough effect in the signal ratio in the repeat runs, not every such curve was filed as active; the % refers to the signal ratio)
How it was run: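 Agonist activity was scored from beta-lactamase FRET fluorescence in p53RE-bla cells treated 16 h at 37 C with compounds in DMSO, substrate incubation being 2 h at room temperature.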

[12] = biological target: Muscarinic acetylcholine receptor M1 (Homo sapiens) (UniProt P11229); test: Cholinergic receptor muscarinic 1 (CHRM1) small molecule antagonists, cell-based qHTS assay (AID 1963588); note: nearly all actives have a fitted effect of over 40% in size
How it was run: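 CHRM1-CHO calcium-flux assay, antagonist mode. Cells were seeded 18 h, dye-loaded 1 h at 37 C and given compound for 5 min at RT, then acetylcholine was added at 50nM. FDSS fluorescence was read 3 min; 15 concentrations, three runs.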

[13] = biological target: Muscarinic acetylcholine receptor M1 (Homo sapiens) (UniProt P11229); test: Cholinergic receptor muscarinic 1 (CHRM1) small molecule agonists, cell-based qHTS assay (AID 1963589); note: nearly all actives have a fitted effect of over 35% in size
How it was run: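 Stable CHRM1-CHO cells (human receptor) were incubated 18 h, dye-loaded for 1 h at 37 C and exposed to test compounds for agonist activity, with calcium-dependent fluorescence followed kinetically.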

[14] = cAMP Responsive Elements (CRE) small molecule agonists, cell-based qHTS assay (AID 1963590)
How it was run: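 FRET-based beta-lactamase readout (LiveBLAzer B/G, 2 h RT) quantified CRE activation in HEK 293T CRE-bla cells after 3 h treatment with DMSO-dissolved compounds.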

[15] = cAMP Responsive Elements (CRE) small molecule antagonists, cell-based qHTS assay (AID 1963591; active = well fitted inhibition curve with a large enough effect in the signal ratio in the repeat runs, not every such curve was filed as active; the % refers to the signal ratio)
How it was run: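 qHTS in CRE-bla HEK 293T cells: compound in DMSO, then 0.25 uM NKH477 (final), 3 h at 37 °C/5% CO2; beta-lactamase FRET read-out after 2 h substrate incubation.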

[16] = biological target: Beta-2 adrenergic receptor (Homo sapiens) (UniProt P07550); test: Adrenergic beta2 receptor (ADRB2) small molecule antagonists, cell-based qHTS assay (AID 1963592); note: series mostly up to about 92 µM; nearly all actives have a fitted effect of over 50% in size
How it was run: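 Cells (CHO, stable ADRB2 overexpression) incubated 18-20hr at 37C; compounds added from DMSO; agonist mix (1nM isoproterenol, 100uM IBMX, 25uM Ro-20-1724) added; 0.5hr RT; d2-cAMP and anti-cAMP-cryptate added; 1hr RT; 665/615 nm read.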

[17] = biological target: Beta-2 adrenergic receptor (Homo sapiens) (UniProt P07550); test: Adrenergic beta2 receptor (ADRB2) small molecule agonists, cell-based qHTS assay (AID 1963593);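 note: CHO cells stably overexpressing human ADRB2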
How it was run: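 CHO cells stably over-expressing ADRB2 were plated overnight at 37C, then dosed with compounds plus a stimulation mix containing 100uM IBMX and 25uM Ro-20-1724 for 0.5hr at room temperature. cAMP was measured by HTRF competition, 1hr.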

[18] = biological target: D(2) dopamine receptor (Homo sapiens) (UniProt P14416); test: Dopamine D2 receptor (DRD2) small molecule antagonists, cell-based qHTS assay (AID 1963595; active = well fitted inhibition curve with a large enough effect in the signal ratio in the repeat runs, with a control signal flat; the % refers to the signal ratio)
How it was run: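 Cells were plated and grown for 24 h at 37 °C. Ro20-1724 (0.1 mM final) went in first, then compound for 10 min. NKH477 (200 nM) with quinpirole (12 nM) followed for 30 min at RT, then HTRF detection reagents for 1 h.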

[19] = biological target: 5-hydroxytryptamine receptor 2A (Homo sapiens) (UniProt P28223); test: 5-hydroxytryptamine receptor 2A (HTR2A) small molecule agonists, cell-based qHTS assay (AID 1963587); note: nearly all actives have a fitted effect of over 30% in size
How it was run: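 Kinetic calcium-flux fluorescence (2 min, 1 sec intervals) after compound addition in agonist mode. HTR2A-CHO cells were cultured 18 h, then dye-loaded 1 h at 37 C.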

[20] = biological target: D(2) dopamine receptor (Homo sapiens) (UniProt P14416); test: Dopamine D2 receptor (DRD2) small molecule agonists, cell-based qHTS assay (AID 1963594); note: nearly all actives have a fitted effect of over 35% in size
How it was run: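 cAMP accumulation in DRD2-HEK293 cells measured by HTRF after 1 h detection; compounds added 10 min before NKH477 (200nM […]) forskolin-analogue stimulation, 30 min at room temperature, with Ro20-1724 present at 0.1 mM final.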

Chain of Beta-2 adrenergic receptor (Homo sapiens) (P07550 whole entry, looked up): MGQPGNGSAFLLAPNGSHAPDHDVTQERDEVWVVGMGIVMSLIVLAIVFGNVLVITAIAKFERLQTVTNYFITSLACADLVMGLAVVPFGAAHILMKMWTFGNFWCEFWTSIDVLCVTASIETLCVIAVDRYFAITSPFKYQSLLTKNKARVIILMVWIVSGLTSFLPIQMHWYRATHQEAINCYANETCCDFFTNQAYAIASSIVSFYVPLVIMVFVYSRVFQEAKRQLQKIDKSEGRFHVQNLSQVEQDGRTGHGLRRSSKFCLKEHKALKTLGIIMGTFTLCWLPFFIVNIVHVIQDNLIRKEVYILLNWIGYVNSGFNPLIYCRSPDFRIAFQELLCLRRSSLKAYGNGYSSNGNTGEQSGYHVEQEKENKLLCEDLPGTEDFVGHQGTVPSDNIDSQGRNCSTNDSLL
Chain of Gonadotropin-releasing hormone receptor (Homo sapiens) (P30968 whole entry, looked up): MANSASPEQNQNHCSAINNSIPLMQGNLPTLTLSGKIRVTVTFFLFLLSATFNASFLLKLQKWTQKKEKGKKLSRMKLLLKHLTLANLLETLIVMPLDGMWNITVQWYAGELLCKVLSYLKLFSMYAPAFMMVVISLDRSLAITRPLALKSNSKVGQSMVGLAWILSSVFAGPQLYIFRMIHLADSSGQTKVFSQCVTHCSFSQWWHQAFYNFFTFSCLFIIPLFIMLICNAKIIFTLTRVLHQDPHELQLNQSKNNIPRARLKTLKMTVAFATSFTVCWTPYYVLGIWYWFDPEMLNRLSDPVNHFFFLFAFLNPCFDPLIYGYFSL
Chain of D(2) dopamine receptor (Homo sapiens) (P14416 whole entry, looked up): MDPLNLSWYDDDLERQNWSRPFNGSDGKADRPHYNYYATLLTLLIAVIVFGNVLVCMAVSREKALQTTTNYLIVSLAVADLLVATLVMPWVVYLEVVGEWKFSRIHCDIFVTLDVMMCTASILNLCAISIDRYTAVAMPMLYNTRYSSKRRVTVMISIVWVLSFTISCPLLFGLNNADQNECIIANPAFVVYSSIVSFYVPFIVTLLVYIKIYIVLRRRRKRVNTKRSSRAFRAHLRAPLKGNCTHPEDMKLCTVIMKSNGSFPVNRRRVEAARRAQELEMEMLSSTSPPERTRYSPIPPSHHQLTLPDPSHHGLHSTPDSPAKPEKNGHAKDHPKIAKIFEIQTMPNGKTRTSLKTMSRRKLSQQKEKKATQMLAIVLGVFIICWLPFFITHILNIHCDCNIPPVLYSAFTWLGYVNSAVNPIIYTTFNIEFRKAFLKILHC
Chain of 5-hydroxytryptamine receptor 2A (Homo sapiens) (P28223 whole entry, looked up): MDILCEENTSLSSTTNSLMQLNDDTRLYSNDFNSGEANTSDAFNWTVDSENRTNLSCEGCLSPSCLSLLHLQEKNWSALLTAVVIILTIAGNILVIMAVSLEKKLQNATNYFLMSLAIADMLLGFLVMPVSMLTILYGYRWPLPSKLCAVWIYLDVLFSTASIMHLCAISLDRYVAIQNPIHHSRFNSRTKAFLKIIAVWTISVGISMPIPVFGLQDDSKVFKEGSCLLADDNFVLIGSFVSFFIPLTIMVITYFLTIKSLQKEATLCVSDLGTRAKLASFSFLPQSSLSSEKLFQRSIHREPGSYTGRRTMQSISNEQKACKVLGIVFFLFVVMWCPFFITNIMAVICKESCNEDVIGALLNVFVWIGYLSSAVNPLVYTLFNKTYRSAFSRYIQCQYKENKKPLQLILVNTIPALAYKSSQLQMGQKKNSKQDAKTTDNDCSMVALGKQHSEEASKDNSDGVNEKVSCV
Chain of Muscarinic acetylcholine receptor M1 (Homo sapiens) (P11229 whole entry, looked up): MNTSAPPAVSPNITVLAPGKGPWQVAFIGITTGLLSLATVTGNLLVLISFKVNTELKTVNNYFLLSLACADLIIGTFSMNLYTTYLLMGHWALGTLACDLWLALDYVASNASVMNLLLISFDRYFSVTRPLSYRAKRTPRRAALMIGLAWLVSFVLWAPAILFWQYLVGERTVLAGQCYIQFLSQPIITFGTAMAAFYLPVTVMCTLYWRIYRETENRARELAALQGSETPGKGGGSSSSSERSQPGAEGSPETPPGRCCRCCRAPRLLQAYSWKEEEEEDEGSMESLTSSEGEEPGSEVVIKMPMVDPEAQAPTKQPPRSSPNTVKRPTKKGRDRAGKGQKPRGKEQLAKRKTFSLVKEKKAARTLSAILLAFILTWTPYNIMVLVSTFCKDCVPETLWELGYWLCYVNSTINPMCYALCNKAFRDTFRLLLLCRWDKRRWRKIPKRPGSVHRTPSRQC
Chain of KiSS-1 receptor (Homo sapiens) (Q969F8 whole entry, looked up): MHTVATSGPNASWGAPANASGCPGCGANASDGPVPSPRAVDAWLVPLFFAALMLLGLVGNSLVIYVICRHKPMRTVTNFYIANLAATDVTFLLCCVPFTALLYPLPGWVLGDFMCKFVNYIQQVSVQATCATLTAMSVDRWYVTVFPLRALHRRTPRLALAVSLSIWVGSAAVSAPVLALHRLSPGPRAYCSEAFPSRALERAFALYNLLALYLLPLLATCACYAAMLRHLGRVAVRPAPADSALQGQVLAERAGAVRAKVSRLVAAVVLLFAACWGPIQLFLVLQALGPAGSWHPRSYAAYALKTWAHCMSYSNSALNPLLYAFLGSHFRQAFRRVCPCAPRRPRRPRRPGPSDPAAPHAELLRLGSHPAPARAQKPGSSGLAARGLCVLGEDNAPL

Compound | Potency [1] | Potency [2] | Potency [3] | Potency [4] | Potency [5] | Potency [6] | Potency [7] | Potency [8] | Potency [9] | Potency [10] | Potency [11] | Potency [12] | Potency [13] | Potency [14] | Potency [15] | Potency [16] | Potency [17] | Potency [18] | Potency [19] | Potency [20]
CCC(C)(O)CCCC(C)C (configuration not stated) | inactive | inactive | inactive | inactive | inactive | inactive | inactive | inactive | inactive | inactive | inactive | inactive | inactive | inactive | inactive | inactive | inactive | inactive | – | –
COc1ccc(C(=O)c2ccccc2)c(O)c1 | inactive | inactive and 54.5 µM (active) | inactive | inactive | inactive | inactive | inactive | inactive | inactive | inactive | inactive | inactive | inactive | – | inactive | inactive | inactive | inactive | inactive | inactive
Cc1[nH]c(=O)c(C#N)cc1-c1ccncc1 | inactive | inactive | inactive | inactive | inactive | inactive | inactive | inactive | inactive | inactive | inactive | – | – | inactive | inactive | inactive | inactive | inactive | – | inactive
CCCNC(=O)NS(=O)(=O)c1ccc(Cl)cc1 | inactive | inactive | inactive | inactive | inactive | inactive | inactive | inactive | inactive | inactive | inactive | – | – | inactive | inactive | inactive | inactive | inactive | – | inactive
NNC(=O)c1ccncc1 | inactive | inactive | inactive | inactive | inactive | inactive | inactive | inactive | inactive | inactive | inactive | – | – | inactive | inactive | inactive | inactive | inactive | – | inactive
Cc1nnc(NS(=O)(=O)c2ccc(N)cc2)s1 | inactive | inactive | inactive | inactive | inactive | inactive | inactive | inactive | inactive | inactive | inactive | – | – | inactive | inactive | inactive | inactive | inactive | – | inactive
CC(=O)[C@H]1CC[C@H]2[C@@H]3CC=C4C[C@@H](O)CC[C@]4(C)[C@H]3CC[C@]12C | inactive | inactive | inactive | inactive | inactive | inactive | inactive | inactive | inactive | inactive | inactive | inactive | inactive | inactive | – | inactive | – | inactive | – | inactive
